Measured values from the supplement of paper PMC10849652.
Targets with a hit are over-represented here; the source holds about 7,900 in all. About 0.6% of all pairs of compound and target were hits.

Key:
Assay in all cases: log2 fold change, soluble protein after heating vs DMSO (PISA); higher = thermal stabilisation; K562 cells, 10 uM, 30 min; active = over 0.2 and 3.5 SD of the protein, either way, in both replicates (recomputed)
[1] = compound: COC1=CC=C(C=C1)CN2C=CC3=C2C=C(C=C3)C(=O)NO
Outline: (§1)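 K562 cells at 2×10^6 cells/mL were treated for 30 min with 10 μM compound, and aliquots were heated for 3 min over 48°C-58°C before pooling. Extraction used PBS with 0.5% NP-40 at 4°C, and soluble protein was the supernatant after 21,000xg for 90 min, measured by TMTpro 16plex LC-MS/MS with channel sums equalised. Thermal stability values, relative to control samples and from duplicates, are log2 fold changes.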

filanesib = compound: CON(C)C(=O)N1N=C(c2cc(F)ccc2F)S[C@@]1(CCCN)c1ccccc1 [filanesib]
Outline: as §1

zotarolimus = compound: CO[C@H]1C[C@@H]2CC[C@@H](C)[C@@](O)(O2)C(=O)C(=O)N2CCCC[C@H]2C(=O)O[C@H]([C@H](C)C[C@@H]2CC[C@H](n3cnnn3)[C@H](OC)C2)CC(=O)[C@H](C)/C=C(\C)[C@@H](O)[C@@H](OC)C(=O)[C@H](C)C[C@H](C)/C=C/C=C/C=C/1C [zotarolimus]
Outline: as §1

idasanutlin = compound: COc1cc(C(=O)O)ccc1NC(=O)[C@@H]1N[C@@H](CC(C)(C)C)[C@](C#N)(c2ccc(Cl)cc2F)[C@H]1c1cccc(Cl)c1F [idasanutlin]
Outline: as §1

alisertib = compound: COc1cc(Nc2ncc3c(n2)-c2ccc(Cl)cc2C(c2c(F)cccc2OC)=NC3)ccc1C(=O)O [alisertib]
Outline: as §1

[2] = compound: COc1cc2nc(-c3cc(F)ccc3O)nc(N[C@@H]3CNC[C@H]3C(C)(C)O)c2cc1OC
Outline: as §1

gefitinib = compound: COc1cc2ncnc(Nc3ccc(F)c(Cl)c3)c2cc1OCCCN1CCOCC1 [gefitinib]
Outline: as §1

[3] = compound: COc1cccc2cc(-c3nc([C@H]4CC[C@H](C(=O)O)CC4)n4ncnc(N)c34)[nH]c12
Outline: as §1

lapatinib = compound: CS(=O)(=O)CCNCc1ccc(-c2ccc3ncnc(Nc4ccc(OCc5cccc(F)c5)c(Cl)c4)c3c2)o1 [lapatinib]
Outline: as §1

pictilisib = compound: CS(=O)(=O)N1CCN(Cc2cc3nc(-c4cccc5[nH]ncc45)nc(N4CCOCC4)c3s2)CC1 [pictilisib]
Outline: as §1

[4] = compound: CS(=O)(=O)c1ccc(-c2cnc(N)c(C(=O)Nc3ccccc3)n2)cc1
Outline: as §1

crizotinib = compound: C[C@@H](Oc1cc(-c2cnn(C3CCNCC3)c2)cnc1N)c1c(Cl)ccc(F)c1Cl [crizotinib]
Outline: as §1

[5] = compound: C[C@@H]1COCCN1C2=NC(=NC(=C2)C3(CC3)S(=O)(=O)C)C4=C5C=CNC5=CC=C4
Outline: as §1

[6] = compound: C[C@H](C1=CC=C(C=C1)C(=O)NC2=C3C=CNC3=NC=C2)N
Outline: as §1

duvelisib = compound: C[C@H](Nc1ncnc2nc[nH]c12)c1cc2cccc(Cl)c2c(=O)n1-c1ccccc1 [duvelisib]
Outline: as §1

gandotinib = compound: Cc1cc(Nc2cc(CN3CCOCC3)c3nc(C)c(Cc4ccc(Cl)cc4F)n3n2)n[nH]1 [gandotinib]
Outline: as §1

tozasertib = compound: Cc1cc(Nc2cc(N3CCN(C)CC3)nc(Sc3ccc(NC(=O)C4CC4)cc3)n2)n[nH]1 [tozasertib]
Outline: as §1

[7] = compound: Cc1cc(SCc2sc(-c3ccc(C(F)(F)F)cc3)nc2C)ccc1OCC(=O)O
Outline: as §1

doramapimod = compound: Cc1ccc(-n2nc(C(C)(C)C)cc2NC(=O)Nc2ccc(OCCN3CCOCC3)c3ccccc23)cc1 [doramapimod]
Outline: as §1

ispinesib = compound: Cc1ccc(C(=O)N(CCCN)[C@@H](c2nc3cc(Cl)ccc3c(=O)n2Cc2ccccc2)C(C)C)cc1 [ispinesib]
Outline: as §1

Measured: log2 fold change

WDR61 (UniProt Q9GZS3)
inactive: [1] -0.121 | filanesib -0.031 | zotarolimus 0.008 | idasanutlin -0.05 | alisertib -0.082 | [2] 0.14 | gefitinib -0.035 | [3] 0.065 | lapatinib -0.104 | pictilisib 0.042 | [4] 0.043 | crizotinib -0.044 | [5] 0.071 | [6] -0.056 | duvelisib 0.059 | gandotinib -0.099 | tozasertib -0.072 | [7] -0.017 | doramapimod -0.004 | ispinesib -0.028

TMEM161B (UniProt Q8NDZ6)
Sequence of UniProt Q8NDZ6 (Q8NDZ6 whole entry, looked up): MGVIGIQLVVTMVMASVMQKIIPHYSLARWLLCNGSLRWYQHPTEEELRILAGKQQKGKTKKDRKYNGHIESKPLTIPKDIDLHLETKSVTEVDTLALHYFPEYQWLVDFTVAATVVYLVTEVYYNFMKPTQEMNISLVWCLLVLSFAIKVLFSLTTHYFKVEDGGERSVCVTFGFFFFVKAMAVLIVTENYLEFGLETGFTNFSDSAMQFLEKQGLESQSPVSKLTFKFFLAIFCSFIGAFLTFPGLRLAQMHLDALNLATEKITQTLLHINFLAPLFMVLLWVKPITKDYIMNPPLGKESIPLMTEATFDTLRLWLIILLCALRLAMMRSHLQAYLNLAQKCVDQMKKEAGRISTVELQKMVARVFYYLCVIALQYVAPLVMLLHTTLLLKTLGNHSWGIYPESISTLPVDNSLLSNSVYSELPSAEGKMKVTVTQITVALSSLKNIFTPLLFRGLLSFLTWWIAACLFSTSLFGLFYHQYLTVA
inactive: [1] -0.055 | filanesib -0.008 | zotarolimus -0.035 | idasanutlin -0.16 | alisertib 0.006 | [2] 0.013 | gefitinib 0.087 | [3] -0.015 | lapatinib -0.056 | pictilisib 0.097 | [4] 0.026 | crizotinib -0.096 | [5] 0.004 | [6] 0.002 | duvelisib 0.128 | gandotinib -0.156 | tozasertib 0.063 | [7] 0.11 | doramapimod -0.024 | ispinesib -0.055

TPM2 (UniProt P07951)
Sequence of UniProt P07951 (P07951 whole entry, looked up): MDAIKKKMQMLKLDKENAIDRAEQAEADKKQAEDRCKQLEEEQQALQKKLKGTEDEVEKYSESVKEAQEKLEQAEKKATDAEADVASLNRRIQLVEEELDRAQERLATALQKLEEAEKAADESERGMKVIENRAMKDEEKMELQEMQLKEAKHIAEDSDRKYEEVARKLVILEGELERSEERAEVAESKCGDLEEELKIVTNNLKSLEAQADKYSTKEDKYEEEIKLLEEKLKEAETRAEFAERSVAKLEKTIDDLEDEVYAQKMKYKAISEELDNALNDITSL
active: [1] 0.503
inactive: filanesib -0.024 | zotarolimus 0.013 | idasanutlin -0.026 | alisertib -0.058 | [2] -0.055 | gefitinib -0.003 | [3] -0.14 | lapatinib 0.166 | pictilisib -0.181 | [4] -0.016 | crizotinib -0.012 | [5] -0.167 | [6] -0.29 | duvelisib -0.131 | gandotinib -0.046 | tozasertib 0 | [7] -0.117 | doramapimod 0.059 | ispinesib 0.122

TMEM9 (UniProt Q9P0T7)
inactive: [1] -0.085 | filanesib -0.078 | zotarolimus 0.081 | idasanutlin 0.006 | alisertib -0.081 | [2] -0.178 | gefitinib -0.007 | [3] 0.052 | lapatinib 0.04 | pictilisib 0.036 | [4] -0.026 | crizotinib -0.026 | [5] 0.029 | [6] -0.197 | duvelisib -0.012 | gandotinib -0.026 | tozasertib -0.049 | [7] 0.014 | doramapimod 0.048 | ispinesib -0.093

WRB (UniProt O00258)
Sequence of UniProt O00258 (O00258 whole entry, looked up): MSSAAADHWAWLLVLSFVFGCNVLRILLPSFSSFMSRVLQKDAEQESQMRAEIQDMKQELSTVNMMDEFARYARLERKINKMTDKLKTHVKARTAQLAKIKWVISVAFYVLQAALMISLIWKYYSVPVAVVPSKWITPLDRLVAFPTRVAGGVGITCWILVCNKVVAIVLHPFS
inactive: [1] -0.036 | filanesib -0.041 | zotarolimus -0.019 | idasanutlin -0.032 | alisertib -0.031 | [2] -0.066 | gefitinib 0.012 | [3] 0.051 | lapatinib 0.03 | pictilisib 0.094 | [4] -0.031 | crizotinib 0.057 | [5] 0.036 | [6] -0.028 | duvelisib -0.094 | gandotinib -0.053 | tozasertib -0.016 | [7] 0.067 | doramapimod 0.015 | ispinesib 0.029

UBE3D (UniProt Q7Z6J8)
Sequence of UniProt Q7Z6J8 (Q7Z6J8 whole entry, looked up): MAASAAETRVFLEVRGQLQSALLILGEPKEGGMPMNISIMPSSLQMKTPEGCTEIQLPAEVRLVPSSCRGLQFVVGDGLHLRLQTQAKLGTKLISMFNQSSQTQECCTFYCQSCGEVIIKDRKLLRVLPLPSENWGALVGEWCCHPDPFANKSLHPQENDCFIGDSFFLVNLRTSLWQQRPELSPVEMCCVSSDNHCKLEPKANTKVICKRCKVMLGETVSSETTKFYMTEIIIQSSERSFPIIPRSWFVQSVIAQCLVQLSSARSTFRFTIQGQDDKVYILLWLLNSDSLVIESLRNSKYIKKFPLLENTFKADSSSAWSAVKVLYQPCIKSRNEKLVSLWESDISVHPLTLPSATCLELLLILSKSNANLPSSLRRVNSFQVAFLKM
inactive: [1] -0.005 | filanesib 0.08 | zotarolimus -0.033 | idasanutlin -0.009 | alisertib -0.088 | [2] -0.022 | gefitinib 0.035 | [3] 0.009 | lapatinib -0.069 | pictilisib 0.139 | [4] 0.002 | crizotinib 0.053 | [5] 0.128 | [6] -0.067 | duvelisib 0.016 | gandotinib -0.147 | tozasertib 0.076 | [7] -0.052 | doramapimod -0.01 | ispinesib -0.024

TMEM161A (UniProt Q9NX61)
Sequence of UniProt Q9NX61 (Q9NX61 whole entry, looked up): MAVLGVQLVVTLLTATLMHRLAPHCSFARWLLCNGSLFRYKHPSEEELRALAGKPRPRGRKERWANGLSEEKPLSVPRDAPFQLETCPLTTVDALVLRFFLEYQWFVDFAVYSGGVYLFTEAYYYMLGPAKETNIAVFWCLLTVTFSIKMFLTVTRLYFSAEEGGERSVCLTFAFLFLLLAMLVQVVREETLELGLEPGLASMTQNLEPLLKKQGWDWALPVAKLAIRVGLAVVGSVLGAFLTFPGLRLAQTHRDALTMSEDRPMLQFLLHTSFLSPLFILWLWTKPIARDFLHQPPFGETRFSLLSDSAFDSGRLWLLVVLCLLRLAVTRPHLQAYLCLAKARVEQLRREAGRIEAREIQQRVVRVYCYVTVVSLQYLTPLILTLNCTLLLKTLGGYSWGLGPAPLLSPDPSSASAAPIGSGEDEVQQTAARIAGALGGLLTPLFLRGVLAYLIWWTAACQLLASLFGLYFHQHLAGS
inactive: [1] -0.021 | filanesib -0.148 | zotarolimus -0.072 | idasanutlin -0.167 | alisertib 0.009 | [2] -0.033 | gefitinib -0.01 | [3] 0.051 | lapatinib 0.075 | pictilisib -0.106 | [4] -0.038 | crizotinib -0.026 | [5] -0.006 | [6] 0.001 | duvelisib -0.032 | gandotinib -0.156 | tozasertib -0.145 | [7] 0.051 | doramapimod -0.023 | ispinesib -0.251

WDR18 (UniProt Q9BV38)
inactive: [1] -0.04 | filanesib 0.02 | zotarolimus -0.024 | idasanutlin 0.039 | alisertib -0.041 | [2] 0.056 | gefitinib 0.024 | [3] 0.035 | lapatinib 0.005 | pictilisib -0.004 | [4] -0.023 | crizotinib -0.008 | [5] -0.022 | [6] -0.102 | duvelisib -0.012 | gandotinib -0.021 | tozasertib 0.022 | [7] -0.009 | doramapimod 0.026 | ispinesib 0.027

WARS2 (UniProt Q9UGM6)
inactive: [1] -0.072 | filanesib -0.089 | zotarolimus -0.034 | idasanutlin 0.014 | alisertib -0.025 | [2] 0.062 | gefitinib -0.035 | [3] 0 | lapatinib -0.127 | pictilisib 0.037 | [4] -0.062 | crizotinib 0.09 | [5] 0.065 | [6] 0.027 | duvelisib 0.079 | gandotinib 0.006 | tozasertib -0.001 | [7] 0.04 | doramapimod 0.017 | ispinesib -0.085

TMTC3 (UniProt Q6ZXV5)
inactive: [1] -0.092 | filanesib 0.01 | zotarolimus 0.006 | idasanutlin -0.03 | alisertib 0.105 | [2] -0.085 | gefitinib -0.007 | [3] -0.041 | lapatinib 0.053 | pictilisib 0.032 | [4] 0.054 | crizotinib -0.088 | [5] -0.052 | [6] 0.072 | duvelisib -0.017 | gandotinib -0.039 | tozasertib -0.012 | [7] 0.038 | doramapimod 0.018 | ispinesib -0.188

UBE4A isoform 2 (UniProt Q14139)
Sequence of UniProt Q14139 (Q14139 whole entry, looked up): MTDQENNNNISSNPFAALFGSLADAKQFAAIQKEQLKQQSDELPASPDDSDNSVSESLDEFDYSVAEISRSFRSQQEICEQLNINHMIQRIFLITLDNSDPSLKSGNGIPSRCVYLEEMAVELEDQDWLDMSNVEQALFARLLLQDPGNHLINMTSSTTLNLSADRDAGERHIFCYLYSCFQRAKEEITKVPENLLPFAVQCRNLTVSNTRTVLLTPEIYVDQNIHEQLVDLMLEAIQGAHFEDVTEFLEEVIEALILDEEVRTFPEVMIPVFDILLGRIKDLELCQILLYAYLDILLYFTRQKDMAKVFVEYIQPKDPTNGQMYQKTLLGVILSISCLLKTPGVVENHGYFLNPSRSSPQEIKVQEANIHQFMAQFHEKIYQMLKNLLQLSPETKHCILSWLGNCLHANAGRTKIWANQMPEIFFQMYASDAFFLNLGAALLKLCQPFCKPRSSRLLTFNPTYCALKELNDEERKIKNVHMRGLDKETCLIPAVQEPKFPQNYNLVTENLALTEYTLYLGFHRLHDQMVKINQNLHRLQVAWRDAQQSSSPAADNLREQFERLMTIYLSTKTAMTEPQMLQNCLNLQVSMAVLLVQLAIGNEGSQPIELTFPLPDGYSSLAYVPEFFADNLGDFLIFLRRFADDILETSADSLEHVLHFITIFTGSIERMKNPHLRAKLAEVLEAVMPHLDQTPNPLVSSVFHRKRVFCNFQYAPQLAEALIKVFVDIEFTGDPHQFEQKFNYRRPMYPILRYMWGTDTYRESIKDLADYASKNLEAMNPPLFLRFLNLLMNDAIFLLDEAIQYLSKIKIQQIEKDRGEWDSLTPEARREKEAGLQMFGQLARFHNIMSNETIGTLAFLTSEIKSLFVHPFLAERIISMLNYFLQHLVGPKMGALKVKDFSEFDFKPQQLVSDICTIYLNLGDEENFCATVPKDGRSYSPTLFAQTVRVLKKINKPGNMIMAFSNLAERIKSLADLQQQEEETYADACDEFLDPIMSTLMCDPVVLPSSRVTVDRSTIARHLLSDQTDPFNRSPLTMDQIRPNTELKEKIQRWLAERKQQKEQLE
active: [6] 0.29
inactive: [1] 0.037 | filanesib -0.023 | zotarolimus -0.003 | idasanutlin 0.008 | alisertib -0.003 | [2] -0.024 | gefitinib -0.056 | [3] -0.073 | lapatinib 0.022 | pictilisib 0.016 | [4] 0.036 | crizotinib -0.275 | [5] 0.069 | duvelisib 0.006 | gandotinib -0.076 | tozasertib 0.037 | [7] 0.117 | doramapimod -0.023 | ispinesib -0.172

TXN2 (UniProt Q99757)
Sequence of UniProt Q99757 (Q99757 whole entry, looked up): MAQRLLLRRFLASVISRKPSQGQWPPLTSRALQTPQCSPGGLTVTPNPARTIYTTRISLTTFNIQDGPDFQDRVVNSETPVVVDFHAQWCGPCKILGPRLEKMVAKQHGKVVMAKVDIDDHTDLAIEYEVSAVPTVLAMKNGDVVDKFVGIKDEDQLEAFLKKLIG
inactive: [1] 0.039 | filanesib 0.015 | zotarolimus 0.211 | idasanutlin 0.108 | alisertib -0.19 | [2] -0.015 | gefitinib 0.042 | [3] -0.023 | lapatinib -0.078 | pictilisib -0.186 | [4] -0.001 | crizotinib 0.128 | [5] -0.047 | duvelisib 0.031 | gandotinib 0.105 | tozasertib 0.009 | [7] -0.026 | doramapimod -0.034 | ispinesib 0.028
active: [6] -0.317

WDR4 (UniProt P57081)
Sequence of UniProt P57081 (P57081 whole entry, looked up): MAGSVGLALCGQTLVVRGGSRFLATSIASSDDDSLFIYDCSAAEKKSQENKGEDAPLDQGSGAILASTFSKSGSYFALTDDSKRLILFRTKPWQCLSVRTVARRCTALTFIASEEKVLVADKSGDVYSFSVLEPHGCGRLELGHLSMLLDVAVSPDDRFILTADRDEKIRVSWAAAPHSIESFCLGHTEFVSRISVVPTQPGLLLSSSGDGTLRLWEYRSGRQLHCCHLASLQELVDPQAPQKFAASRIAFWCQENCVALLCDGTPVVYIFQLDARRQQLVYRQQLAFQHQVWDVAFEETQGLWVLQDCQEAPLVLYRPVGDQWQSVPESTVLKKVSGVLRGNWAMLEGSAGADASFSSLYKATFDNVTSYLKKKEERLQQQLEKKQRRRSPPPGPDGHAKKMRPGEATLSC
inactive: [1] 0.017 | filanesib -0.022 | zotarolimus 0.004 | idasanutlin -0.096 | alisertib -0.059 | [2] -0.058 | gefitinib -0.01 | [3] 0.049 | lapatinib 0.206 | pictilisib 0.131 | [4] 0.085 | crizotinib -0.038 | [5] -0.024 | [6] -0.121 | duvelisib 0.014 | gandotinib 0.049 | tozasertib -0.007 | [7] 0.017 | doramapimod 0.023 | ispinesib 0.075

UBA1 (UniProt P22314)
Sequence of UniProt P22314 (P22314 whole entry, looked up): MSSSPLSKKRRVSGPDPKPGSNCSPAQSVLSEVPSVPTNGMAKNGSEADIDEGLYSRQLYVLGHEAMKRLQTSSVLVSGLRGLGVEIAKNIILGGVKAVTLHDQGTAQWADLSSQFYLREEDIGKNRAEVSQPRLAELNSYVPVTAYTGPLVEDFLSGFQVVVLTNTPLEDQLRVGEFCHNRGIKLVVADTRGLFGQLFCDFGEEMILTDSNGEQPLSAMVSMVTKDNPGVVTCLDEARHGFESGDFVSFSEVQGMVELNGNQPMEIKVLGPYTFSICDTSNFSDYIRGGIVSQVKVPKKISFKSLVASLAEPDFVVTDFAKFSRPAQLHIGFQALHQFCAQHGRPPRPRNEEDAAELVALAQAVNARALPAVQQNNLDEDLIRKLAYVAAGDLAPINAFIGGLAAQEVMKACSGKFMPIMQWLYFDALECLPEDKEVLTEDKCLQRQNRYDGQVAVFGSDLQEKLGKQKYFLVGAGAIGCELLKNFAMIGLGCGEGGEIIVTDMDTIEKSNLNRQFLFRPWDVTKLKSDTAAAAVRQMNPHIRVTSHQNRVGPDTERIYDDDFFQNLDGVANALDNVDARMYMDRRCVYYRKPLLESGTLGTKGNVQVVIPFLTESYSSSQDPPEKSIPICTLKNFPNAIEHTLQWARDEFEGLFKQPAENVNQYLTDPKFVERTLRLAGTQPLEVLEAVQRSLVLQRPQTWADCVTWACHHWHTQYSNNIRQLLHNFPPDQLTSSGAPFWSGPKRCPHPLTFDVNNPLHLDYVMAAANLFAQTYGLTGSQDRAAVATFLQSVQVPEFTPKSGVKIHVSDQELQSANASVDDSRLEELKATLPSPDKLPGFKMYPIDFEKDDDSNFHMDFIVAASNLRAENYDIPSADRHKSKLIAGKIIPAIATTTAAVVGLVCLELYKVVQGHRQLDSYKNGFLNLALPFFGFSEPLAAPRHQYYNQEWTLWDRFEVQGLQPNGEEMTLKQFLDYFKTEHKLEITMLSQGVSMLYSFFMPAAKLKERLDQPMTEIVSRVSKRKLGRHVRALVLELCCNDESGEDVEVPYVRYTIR
inactive: [1] 0.029 | filanesib -0.077 | zotarolimus -0.021 | idasanutlin -0.014 | alisertib 0.05 | [2] 0.047 | gefitinib 0.05 | [3] -0.053 | lapatinib -0.06 | pictilisib -0.019 | [4] 0.127 | crizotinib -0.338 | [5] 0.091 | [6] 0.017 | duvelisib -0.014 | gandotinib -0.068 | tozasertib 0.066 | [7] 0.148 | doramapimod -0.031 | ispinesib -0.11

WNK1 isoform 7 (UniProt Q9H4A3)
inactive: [1] -0.034 | filanesib -0.003 | zotarolimus -0.006 | idasanutlin -0.026 | alisertib -0.026 | [2] 0.082 | gefitinib 0 | [3] 0.032 | lapatinib -0.002 | pictilisib 0 | [4] 0.022 | crizotinib -0.061 | [5] -0.027 | [6] 0.03 | duvelisib -0.016 | gandotinib -0.032 | tozasertib 0.001 | [7] -0.018 | doramapimod 0.001 | ispinesib -0.044

TTC4 (UniProt O95801)
Sequence of UniProt O95801 (O95801 whole entry, looked up): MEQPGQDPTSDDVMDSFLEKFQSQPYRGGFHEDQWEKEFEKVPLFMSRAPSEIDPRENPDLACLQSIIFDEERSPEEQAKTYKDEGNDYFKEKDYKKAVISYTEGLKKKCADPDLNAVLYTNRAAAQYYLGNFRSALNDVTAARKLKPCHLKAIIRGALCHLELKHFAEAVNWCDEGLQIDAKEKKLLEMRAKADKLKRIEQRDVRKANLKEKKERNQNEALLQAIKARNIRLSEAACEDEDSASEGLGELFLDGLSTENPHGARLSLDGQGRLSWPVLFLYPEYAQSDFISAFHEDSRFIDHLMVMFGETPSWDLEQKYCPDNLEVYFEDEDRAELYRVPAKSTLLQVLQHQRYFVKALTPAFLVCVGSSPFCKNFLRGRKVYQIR
inactive: [1] 0.087 | filanesib 0.004 | zotarolimus 0.016 | idasanutlin -0.003 | alisertib 0.029 | [2] 0.054 | gefitinib 0.032 | [3] -0.072 | lapatinib -0.003 | pictilisib -0.016 | [4] 0.046 | crizotinib -0.001 | [5] 0.017 | [6] 0.029 | duvelisib 0.032 | gandotinib -0.025 | tozasertib 0.061 | [7] 0.134 | doramapimod -0.028 | ispinesib 0.108
